Laboratory results from PubChem BioAssay (Tox21).
Values joined by “and” are separate entries in the source; they are usually repeats but may differ in a detail not shown here. Identical values can stand only once. Inconclusive results are not listed. Entries that show only a call come without a potency. More than one record can exist for a structure, and the calls need not agree. Active and inactive are the calls of the source. Unless noted, the call rests on the fitted dose curve; in most records, active means well fitted curve in the direction sought with a large enough effect in the repeat runs; inconclusive means weak or mixed curves; inactive means no such curve, though single readings can be large; an effect the other way counts as inactive or inconclusive.

Columns and labels:
[1] = qHTS assay to test for compound auto fluorescence at 535 nm (green) in HEK293 cells (AID 720680)
[2] = qHTS assay to test for compound auto fluorescence at 460 nm (blue) in HEK293 cell free culture (AID 720681)
Method in brief: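 Compounds were added to cell-free DMEM with 10% FBS and fluorescence read directly. The blue channel used 405 nm excitation and 460 nm emission, with triamterene as the reference fluorophore.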

[3] = qHTS assay to test for compound auto fluorescence at 535 nm (green) in HEK293 cell free culture (AID 720682)
Method in brief: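 Steps: dispense DMEM/10% FBS into empty wells; pin in compound or DMSO; measure fluorescence at 485/535 nm. Values are fluorescein equivalents.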

[4] = qHTS assay to test for compound auto fluorescence at 590 nm (red) in HEK293 cell free culture (AID 720683)
Method in brief: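 Cell-free wells of DMEM with 10% FBS received compound, and intrinsic fluorescence was read at excitation/emission 540/590 nm. Values expressed as equivalence to Rose Bengal sodium.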

[5] = qHTS assay to test for compound auto fluorescence at 590 nm (red) in HepG2 cell free culture (AID 720684)
Method in brief: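 Rose Bengal sodium served as the reference for red signal. Test compounds were dispensed into serum-containing MEM (10% FBS) without cells, and plates were read at 540/590 nm.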

[6] = qHTS assay to test for compound auto fluorescence at 460 nm (blue) in HepG2 cell free culture (AID 720685)
Method in brief: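 Cell-free plates of MEM plus 10% FBS received 23 nL compound or DMSO vehicle; blue-channel (405/460 nm) intensity scored against triamterene as reference fluorophore.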

[7] = qHTS assay to test for compound auto fluorescence at 535 nm (green) in HepG2 cell free culture (AID 720686)
[8] = qHTS assay to test for compound auto fluorescence at 460 nm (blue) in HepG2 cells (AID 720687)
Method in brief: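 HepG2 cells in MEM with 10% FBS, attached overnight at 37 C, were exposed to compound or DMSO for 1 hr at 37 C, 5% CO2. Blue fluorescence was read at 405/460 nm, with triamterene as reference fluorophore.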

[9] = biological target: Glucocorticoid receptor (Homo sapiens) (UniProt P04150); assay: qHTS assay to identify small molecule agonists of the glucocorticoid receptor (GR) signaling pathway (AID 720691; active means well fitted activation curve with a large enough effect in the signal ratio in the repeat runs, not every such curve was filed as active; the % refers to the signal ratio)
Sequence of Glucocorticoid receptor (Homo sapiens) (P04150 whole entry, looked up): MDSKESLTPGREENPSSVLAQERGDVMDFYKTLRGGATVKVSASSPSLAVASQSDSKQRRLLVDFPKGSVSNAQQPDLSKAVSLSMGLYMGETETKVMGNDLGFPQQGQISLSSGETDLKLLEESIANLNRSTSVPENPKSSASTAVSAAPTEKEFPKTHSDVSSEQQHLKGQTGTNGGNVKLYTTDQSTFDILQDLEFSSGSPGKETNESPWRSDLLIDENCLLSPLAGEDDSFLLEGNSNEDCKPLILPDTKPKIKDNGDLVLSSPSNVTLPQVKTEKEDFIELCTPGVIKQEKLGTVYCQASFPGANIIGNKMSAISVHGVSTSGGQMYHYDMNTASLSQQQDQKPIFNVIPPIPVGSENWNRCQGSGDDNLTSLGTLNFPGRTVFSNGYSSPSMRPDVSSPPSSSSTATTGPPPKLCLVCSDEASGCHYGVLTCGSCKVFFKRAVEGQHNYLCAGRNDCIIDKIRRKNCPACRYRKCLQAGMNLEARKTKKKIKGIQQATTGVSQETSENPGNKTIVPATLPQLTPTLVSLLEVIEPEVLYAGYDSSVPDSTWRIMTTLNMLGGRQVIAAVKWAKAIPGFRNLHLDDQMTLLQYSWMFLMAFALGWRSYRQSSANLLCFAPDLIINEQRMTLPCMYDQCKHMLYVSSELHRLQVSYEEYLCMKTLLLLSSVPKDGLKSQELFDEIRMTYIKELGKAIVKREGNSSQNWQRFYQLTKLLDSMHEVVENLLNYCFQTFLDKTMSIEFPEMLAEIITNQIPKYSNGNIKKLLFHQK
Method in brief: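 HeLa GR-bla reporter line; cells pre-incubated 4 h, compound in DMSO 18 h at 37 C; LiveBLAzer B/G FRET substrate 2 h RT; fluorescence intensity read-out.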

[10] = biological target: Glucocorticoid receptor (Homo sapiens) (UniProt P04150); assay: qHTS assay to identify small molecule antagonists of the glucocorticoid receptor (GR) signaling pathway (AID 720692; active means well fitted inhibition curve with a large enough effect in the signal ratio in the repeat runs, not every such curve was filed as active; the % refers to the signal ratio; further: potency means the concentration at half of the fitted maximal effect)
Method in brief: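 Read-out: beta-lactamase FRET substrate fluorescence, 2 h at room temperature, in HeLa cells stably carrying a GRE-driven bla reporter. Compounds were co-incubated with 5 nM dexamethasone agonist (final) for 18 h at 37 C.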

[11] = qHTS assay to identify small molecule antagonists of the glucocorticoid receptor (GR) signaling pathway - cell viability counter screen (AID 720693); further: nearly all actives have a fitted effect of over 55% in size; further: potency means the concentration at half of the fitted maximal effect
[12] = qHTS assay for identifying genotoxic compounds that show differential cytotoxicity against isogenic chicken DT40 cell lines with known DNA damage response pathways - wild type cell line (AID 743012); further: nearly all actives have a fitted effect of over 60% in size; further: potency means the concentration at half of the fitted maximal effect
Method in brief: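 CellTiter-Glo luminescence readout of viability in wild type DT40 cells after 40 h compound exposure at 37 C/5% CO2; 300 cells/well; reagent incubated 30 min at room temperature before reading.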

[13] = qHTS assay for identifying genotoxic compounds that show differential cytotoxicity against isogenic chicken DT40 cell lines with known DNA damage response pathways - Rev3 mutant cell line (AID 743014); further: nearly all actives have a fitted effect of over 55% in size; further: potency means the concentration at half of the fitted maximal effect
[14] = qHTS assay for identifying genotoxic compounds that show differential cytotoxicity against isogenic chicken DT40 cell lines with known DNA damage response pathways - Rad54/Ku70 mutant cell line (AID 743015); further: nearly all actives have a fitted effect of over 60% in size; further: potency means the concentration at half of the fitted maximal effect
[15] = qHTS assay to identify small molecule antagonists of the androgen receptor (AR) signaling pathway - cell viability counter screen (AID 743033; further: nearly all actives have a fitted effect of over 45% in size; further: potency means the concentration at half of the fitted maximal effect)
[16] = qHTS assay to identify small molecule antagonists of the androgen receptor (AR) signaling pathway using the MDA cell line - cell viability counter screen (AID 743041; further: nearly all actives have a fitted effect of over 45% in size)
Method in brief: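 Cytotoxicity counter screen: MDA-kb2 AR-luc cells, compound + R1881, 16 h, 37C, 0% CO2; CellTiter-Fluor added at 15.5 h, fluorescence read after 30 min.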

[17] = qHTS assay to identify small molecule antagonists of the thyroid receptor (TR) signaling pathway - cell viability counter screen (AID 743064); further: nearly all actives have a fitted effect of over 50% in size; further: potency means the concentration at half of the fitted maximal effect
Method in brief: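 Plate GH3.TRE-Luc cells; incubate 4 h at 37 °C; add compound, then T3 to 1 nM final; incubate 23.5 h; add CellTiter-Fluor; incubate 30 min at 37 °C, 5% CO2; read fluorescence.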

[18] = biological target: Androgen receptor (Homo sapiens) (UniProt P10275); assay: qHTS assay to identify small molecule antagonists of the androgen receptor (AR) signaling pathway (AID 743035; active means well fitted inhibition curve with a large enough effect in the signal ratio in the repeat runs, not every such curve was filed as active; the % refers to the signal ratio)
Sequence of Androgen receptor (Homo sapiens) (P10275 whole entry, looked up): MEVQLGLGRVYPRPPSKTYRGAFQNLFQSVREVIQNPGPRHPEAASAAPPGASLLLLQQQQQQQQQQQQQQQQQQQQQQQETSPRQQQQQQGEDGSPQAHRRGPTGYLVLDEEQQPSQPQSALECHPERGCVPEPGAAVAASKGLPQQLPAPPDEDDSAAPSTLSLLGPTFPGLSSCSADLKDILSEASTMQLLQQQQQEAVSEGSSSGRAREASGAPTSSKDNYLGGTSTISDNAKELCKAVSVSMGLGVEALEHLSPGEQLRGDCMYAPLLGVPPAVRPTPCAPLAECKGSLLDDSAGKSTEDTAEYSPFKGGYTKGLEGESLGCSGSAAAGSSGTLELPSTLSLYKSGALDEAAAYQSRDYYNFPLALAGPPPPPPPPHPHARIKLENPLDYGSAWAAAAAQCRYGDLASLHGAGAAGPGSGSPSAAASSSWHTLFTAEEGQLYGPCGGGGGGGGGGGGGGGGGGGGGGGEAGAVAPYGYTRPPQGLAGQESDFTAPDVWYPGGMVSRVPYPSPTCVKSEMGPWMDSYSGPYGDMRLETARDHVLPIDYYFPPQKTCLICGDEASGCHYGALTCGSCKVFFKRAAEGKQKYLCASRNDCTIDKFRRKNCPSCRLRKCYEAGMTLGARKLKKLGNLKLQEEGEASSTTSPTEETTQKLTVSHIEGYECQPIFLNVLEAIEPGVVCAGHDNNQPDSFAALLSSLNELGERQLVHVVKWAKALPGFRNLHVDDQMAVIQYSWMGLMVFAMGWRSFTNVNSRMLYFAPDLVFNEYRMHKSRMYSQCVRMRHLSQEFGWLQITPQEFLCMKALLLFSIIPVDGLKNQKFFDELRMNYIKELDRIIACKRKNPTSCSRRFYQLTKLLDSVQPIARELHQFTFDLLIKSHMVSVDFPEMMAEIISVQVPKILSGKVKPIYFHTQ
Method in brief: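 AR-bla HEK293 reporter cells; 4 h settle at 37C/5% CO2; compound + R1881 agonist, 16 h at 37C; LiveBLAzer B/G FRET substrate 2 h RT; fluorescence intensity read. qHTS format.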

[19] = biological target: Androgen receptor (Homo sapiens) (UniProt P10275); assay: qHTS assay to identify small molecule agonists of the androgen receptor (AR) signaling pathway (AID 743036; active means well fitted activation curve with a large enough effect in the signal ratio in the repeat runs, with a control signal flat, not every such curve was filed as active; the % refers to the signal ratio)
Method in brief: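 Reporter line: GeneBLAzer AR-UAS-bla-GripTite (HEK293). Steps: plate cells, 4 h rest, add compounds, 16 h at 37C, add LiveBLAzer B/G substrate, 2 h at RT, read fluorescence.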

[20] = biological target: Androgen receptor (Homo sapiens) (UniProt P10275); assay: qHTS assay to identify small molecule agonists of the androgen receptor (AR) signaling pathway using the MDA cell line (AID 743040; further: nearly all actives have a fitted effect of over 20% in size)
Method in brief: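 Luciferase read-out, ONE-Glo, 30 min RT. Cells: MDA-kb2 AR-luc, MMTV promoter with AR and GR response elements. Compound exposure 16 h, 37C, 0% CO2, after 5 h pre-incubation. qHTS agonist mode.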

| Compound | Potency [1] | outcome [2] | Potency [3] | Potency [4] | Potency [5] | outcome [6] | Potency [7] | outcome [8] | Potency [9] | Potency [10] | Potency [11] | Potency [12] | Potency [13] | Potency [14] | Potency [15] | Potency [16] | Potency [17] | Potency [18] | outcome [19] | Potency [20] |
| --- | --- | --- | --- | --- | --- | --- | --- | --- | --- | --- | --- | --- | --- | --- | --- | --- | --- | --- | --- | --- |
| CC(C)CC(C)(O)C#CC(C)(O)CC(C)C (configuration not stated) | inactive | inactive | inactive | inactive | inactive | inactive | inactive | inactive | inactive | inactive | inactive | inactive | 54.5 µM (active) | 54.5 µM (active) | inactive | inactive | inactive |  |  |  |
| CCCCC(CC)COP(=O)(OCC(CC)CCCC)OCC(CC)CCCC (configuration not stated) | inactive | inactive | inactive | inactive | inactive | inactive | inactive | inactive | inactive | inactive | inactive | inactive | inactive | inactive | inactive | inactive | inactive |  |  |  |
| Cc1ccc(C)c(O)c1C | inactive | inactive | inactive | inactive | inactive | inactive | inactive | inactive | inactive | inactive | inactive | inactive | inactive | inactive | inactive | inactive | inactive | inactive | inactive | inactive |
| CC(=O)Oc1ccccc1C(=O)Nc1ncc([N+](=O)[O-])s1 | inactive | inactive | inactive | inactive | inactive |  | inactive | inactive |  |  | 11.2 µM (active) | 13.3 µM (active) | 10.6 µM (active) and 62.4 µM (active) | 13.3 µM (active) |  | inactive | 29.8 µM (active) and 19.7 µM (active) |  |  |  |
| C#C[C@]1(O)CC[C@H]2[C@@H]3CCC4=Cc5oncc5C[C@]4(C)[C@H]3CC[C@@]21C | inactive | inactive | inactive | inactive | inactive |  | inactive | inactive | inactive | 5.35 µM (active) |  | 9.69 µM (active) | inactive and 24.3 µM (active) | 13.7 µM (active) | inactive and 38.9 µM (active) | inactive | inactive and 61.1 µM (active) |  |  |  |
| CC(C)OC(=O)C(C)(C)Oc1ccc(C(=O)c2ccc(Cl)cc2)cc1 | inactive | inactive | inactive | inactive |  | inactive | inactive | inactive | inactive | inactive | inactive | 29.8 µM (active) and 12.2 µM (active) |  | 15.4 µM (active) | inactive and 43.6 µM (active) |  |  | inactive | inactive | inactive |
| c1ccc2c(c1)Oc1ccccc1S2 | inactive | inactive | inactive | inactive |  | inactive | inactive | inactive | inactive | inactive | inactive | inactive | inactive | inactive | inactive | inactive | inactive |  |  |  |
| c1ccc(Nc2ccccc2)cc1 | inactive | inactive | inactive | inactive | inactive |  | inactive | inactive |  |  | inactive | 61.1 µM (active) |  | inactive | inactive | inactive | inactive |  |  |  |
| Cn1cnc([N+](=O)[O-])c1Sc1ncnc2nc[nH]c12 | inactive | inactive | inactive | inactive | inactive | inactive | inactive | inactive | inactive |  |  | inactive | inactive and 52.6 µM (active) | inactive | inactive | inactive | inactive |  |  |  |
| CC(C(=O)O)c1cccc(C(=O)c2ccccc2)c1 (configuration not stated) | inactive | inactive | inactive | inactive | inactive |  | inactive | inactive |  |  | inactive | inactive | inactive | inactive | inactive | inactive | inactive |  |  |  |
| CCCCC(CC)COC(=O)c1ccc(N(C)C)cc1 (configuration not stated) | inactive | inactive | inactive | inactive | inactive |  | inactive | inactive | inactive | inactive | inactive | inactive |  | inactive and 43.3 µM (active) | inactive | inactive | inactive |  |  |  |
| Brc1cc(Oc2cc(Br)c(Br)c(Br)c2Br)c(Br)c(Br)c1Br | inactive | inactive | inactive | inactive | inactive |  | inactive | inactive | inactive | inactive | inactive | inactive |  | inactive |  | inactive | inactive |  |  |  |
| O=C(OCc1ccccc1)c1ccccc1O | inactive | inactive | inactive | inactive |  | inactive | inactive | inactive | inactive | inactive | inactive |  |  |  |  | inactive | inactive |  |  |  |
